Inconclusive results are not listed. Activity calls are given as the source filed them. Unless noted, calls follow the shape of the dose curve; as a rule, active = well fitted curve in the direction sought with a large enough effect; inconclusive = small, poorly fitted or top-dose-only effect, or another doubt; inactive = no such curve, though single readings can be large; an effect the other way counts as inactive or inconclusive.
Assays:
[1] = target: Lysosomal acid glucosylceramidase (Homo sapiens) (UniProt P04062); test: Glucocerebrosidase-p2 (AID 348; in the data active = potency below about 10 µM; also: potency is read from the fitted curve at half-maximal effect); conditions: purified GBA, blue fluorogenic substrate, 40 min
Chain of Lysosomal acid glucosylceramidase (Homo sapiens) (P04062 whole entry, looked up): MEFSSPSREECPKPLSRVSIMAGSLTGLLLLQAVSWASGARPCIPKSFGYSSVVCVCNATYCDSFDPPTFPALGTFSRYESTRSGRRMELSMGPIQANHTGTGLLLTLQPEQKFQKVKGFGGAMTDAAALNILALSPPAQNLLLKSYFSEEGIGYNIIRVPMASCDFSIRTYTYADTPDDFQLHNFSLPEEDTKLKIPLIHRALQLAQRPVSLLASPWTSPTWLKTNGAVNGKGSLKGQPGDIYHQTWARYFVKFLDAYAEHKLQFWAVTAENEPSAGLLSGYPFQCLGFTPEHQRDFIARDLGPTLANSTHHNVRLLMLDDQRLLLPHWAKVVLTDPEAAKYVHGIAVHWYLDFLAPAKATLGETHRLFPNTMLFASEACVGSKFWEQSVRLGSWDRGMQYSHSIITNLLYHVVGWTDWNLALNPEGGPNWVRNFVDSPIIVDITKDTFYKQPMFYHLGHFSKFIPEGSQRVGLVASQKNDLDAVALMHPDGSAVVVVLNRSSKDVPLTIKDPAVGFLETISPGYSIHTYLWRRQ
Outline: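 Normal human glucocerebrosidase (0.2 nM) with blue fluorogenic substrate (80 uM final) in citrate/phosphate pH 5.9 with 10mM sodium taurocholate, 0.01% tween-20; 40 min RT, NaOH/glycine stop; fluorescence Ex 365/Em 440; AC50 from a titration from 0.6 nM upwards.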

[2] = AP1 Signaling Pathway (AID 357; active = well fitted curve in either direction with a large enough effect, not every such curve was filed as active;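 also: ME-180 reporter cells stimulated with EGF at its EC50 level; % is scaled to controls: 0 for no effect and ±100 for the full control effect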); conditions: ME-180 AP-1-bla reporter, EGF-induced, beta-lactamase ratio, 5 h; at 7.69 µM (top of the series) unless noted
Outline: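 Titration-series screen for positive or negative modulators of EC50 EGF-induced signaling in ME-180 cells carrying an AP-1-driven beta-lactamase reporter. After 5 hours at 37 degrees Celsius, CCF4 460nm/530nm emission ratio gave %Activity; AC50 values derived.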

[3] = target: Cytochrome P450 1A2 (Homo sapiens) (UniProt P05177); test: p450-cyp1a2 (AID 410; calls by dose curve; also: potency is read from the fitted curve at half-maximal effect)
Chain of Cytochrome P450 1A2 (Homo sapiens) (P05177 whole entry, looked up): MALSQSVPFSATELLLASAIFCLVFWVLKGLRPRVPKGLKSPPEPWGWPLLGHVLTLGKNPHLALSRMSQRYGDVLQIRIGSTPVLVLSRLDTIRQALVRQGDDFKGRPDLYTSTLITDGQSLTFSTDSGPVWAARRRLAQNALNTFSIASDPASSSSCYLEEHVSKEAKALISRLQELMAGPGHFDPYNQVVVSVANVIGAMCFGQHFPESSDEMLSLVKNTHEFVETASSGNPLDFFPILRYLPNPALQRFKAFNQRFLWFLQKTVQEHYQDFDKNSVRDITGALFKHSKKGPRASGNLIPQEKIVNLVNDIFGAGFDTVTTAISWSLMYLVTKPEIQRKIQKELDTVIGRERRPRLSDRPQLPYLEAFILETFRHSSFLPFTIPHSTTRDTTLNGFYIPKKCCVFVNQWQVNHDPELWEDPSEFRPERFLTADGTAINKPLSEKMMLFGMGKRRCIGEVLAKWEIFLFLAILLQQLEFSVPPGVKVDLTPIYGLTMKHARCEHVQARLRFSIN
Outline: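 Read-out is luminescence from luciferin produced by CYP1A2 demethylation of Luciferin-ME (100uM, at Km). Detection reagent stopped the 60 min NADPH-dependent reaction; signals were normalized to 57 uM furafylline.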

[4] = NFAT Signaling Pathway (AID 444; active = well fitted curve in either direction with a large enough effect, not every such curve was filed as active;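 also: carbachol stimulus at about its EC50 of 1 µM final; % is scaled to controls: 0 for no effect and ±100 for the full control effect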); conditions: Jurkat NFAT-bla M1, carbachol, beta-lactamase ratio, 5 h; at 7.69 µM (top of the series) unless noted
Outline: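 Read-out: CCF4 FRET ratio (460 nm/530 nm) after 1 h RT dye loading, used for %activity and AC50 from titration series. Cells: Jurkat NFAT-β-lactamase/M1 line, treated with compound plus 1 uM carbachol for 5 h, 37 °C.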

[5] = Stat Signaling Pathway (AID 446; active = well fitted curve in either direction with a large enough effect, not every such curve was filed as active;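 also: ME-180 cervical cancer cells given 40 pM IL-6 alongside compound; SIE-controlled beta-lactamase reporter measured as 460/530 nm FRET emission ratio; % is scaled to controls: 0 for no effect and ±100 for the full control effect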); conditions: ME-180 SIE beta-lactamase reporter, IL-6 stimulated, 5 h; at 7.69 µM (top of the series) unless noted
Outline: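 FRET read-out (405 nm excitation, 460/530 nm emission) of a beta-lactamase reporter under a STAT-inducible element in ME-180 cervical carcinoma cells. Cells with compound receive 40 pM IL-6 for 5 h. Values are normalised to AC90 stimulation and AC90 JAK-inhibitor controls.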

[6] = target: Glucocorticoid receptor (Homo sapiens) (UniProt P04150); test: GR-GFP Redistribution (AID 450;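 active = compounds whose dose series gives a full or clear partial fitted curve of increased nuclear translocation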; also: potency is read from the fitted curve at half-maximal effect); conditions: U2OS GR-GFP nuclear translocation, laser cytometry, 2 h
Chain of Glucocorticoid receptor (Homo sapiens) (P04150 whole entry, looked up, the tested form may be a part): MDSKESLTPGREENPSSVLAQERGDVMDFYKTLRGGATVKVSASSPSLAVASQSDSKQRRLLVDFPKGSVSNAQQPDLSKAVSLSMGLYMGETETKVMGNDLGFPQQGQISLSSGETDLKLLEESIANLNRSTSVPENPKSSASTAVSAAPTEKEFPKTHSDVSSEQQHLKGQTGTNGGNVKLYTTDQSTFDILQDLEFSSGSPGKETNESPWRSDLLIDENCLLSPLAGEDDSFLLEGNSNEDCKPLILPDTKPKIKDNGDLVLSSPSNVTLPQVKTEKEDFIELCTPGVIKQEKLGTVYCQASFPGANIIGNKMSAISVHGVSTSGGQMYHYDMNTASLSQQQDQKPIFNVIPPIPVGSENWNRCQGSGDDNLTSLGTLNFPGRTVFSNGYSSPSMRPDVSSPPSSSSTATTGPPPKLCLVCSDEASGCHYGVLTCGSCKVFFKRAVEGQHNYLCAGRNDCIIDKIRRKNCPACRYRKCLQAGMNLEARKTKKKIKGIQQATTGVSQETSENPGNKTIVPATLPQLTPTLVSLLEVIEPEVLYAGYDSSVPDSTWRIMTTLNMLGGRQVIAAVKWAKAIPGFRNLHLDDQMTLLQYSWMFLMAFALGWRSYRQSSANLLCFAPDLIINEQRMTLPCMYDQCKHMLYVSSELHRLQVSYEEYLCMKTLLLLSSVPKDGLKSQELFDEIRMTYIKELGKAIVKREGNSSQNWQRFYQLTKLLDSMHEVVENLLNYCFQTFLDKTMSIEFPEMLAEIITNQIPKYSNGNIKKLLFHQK

[7] = target: Glucocorticoid receptor (Homo sapiens) (UniProt P04150); test: GR-EFC Redistribution (AID 451; calls by dose curve; also: potency is read from the fitted curve at half-maximal effect); conditions: CHO-K1 GR-EFC translocation, beta-gal luminescence, 2 h
Outline: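 Translocation of GR-ED fusion to nuclear EA restores b-gal, read by luminescence after 1 h room-temperature detection. Engineered CHO-K1 biosensor cells, 1,000/well, exposed 2 h at 37 C to titrations up to 46 uM final.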

[8] = target: Mitogen-activated protein kinase 10 (Mus musculus) (UniProt Q61831); test: JNK3 AlphaScreen Assay (AID 530; active = well fitted curve in either direction with a large enough effect, not every such curve was filed as active;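 also: kinase came from lysate of stimulated human HepG2 cells; signal reports phosphorylation of biotinylated GST-cJun 1-79 at Ser73 with 10 µM ATP; % is scaled to controls: 0 for no effect and ±100 for the full control effect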)
Outline: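 Kinase buffer: 20 mM Tris-HCl pH 7.6, 10 mM MgCl2, 1 mM DTT, 0.1 mM Na3VO4, 0.01% Tween-20; ATP 10 uM. Substrate biotin-GST-cJun(1-79), enzyme from activated HepG2 lysates. Detection by Ser73 phospho-antibody AlphaScreen.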

[9] = target: 3',5'-cyclic-AMP phosphodiesterase 4B (Homo sapiens) (UniProt Q07343); test: qHTS Assay for Inhibitors of PDE-IV (AID 607; active = well fitted activation curve with a large enough effect in the main read-out, with a control signal flat, not every such curve was filed as active; also: % of control where 0% means no effect)
Chain of 3',5'-cyclic-AMP phosphodiesterase 4B (Homo sapiens) (Q07343 whole entry, looked up): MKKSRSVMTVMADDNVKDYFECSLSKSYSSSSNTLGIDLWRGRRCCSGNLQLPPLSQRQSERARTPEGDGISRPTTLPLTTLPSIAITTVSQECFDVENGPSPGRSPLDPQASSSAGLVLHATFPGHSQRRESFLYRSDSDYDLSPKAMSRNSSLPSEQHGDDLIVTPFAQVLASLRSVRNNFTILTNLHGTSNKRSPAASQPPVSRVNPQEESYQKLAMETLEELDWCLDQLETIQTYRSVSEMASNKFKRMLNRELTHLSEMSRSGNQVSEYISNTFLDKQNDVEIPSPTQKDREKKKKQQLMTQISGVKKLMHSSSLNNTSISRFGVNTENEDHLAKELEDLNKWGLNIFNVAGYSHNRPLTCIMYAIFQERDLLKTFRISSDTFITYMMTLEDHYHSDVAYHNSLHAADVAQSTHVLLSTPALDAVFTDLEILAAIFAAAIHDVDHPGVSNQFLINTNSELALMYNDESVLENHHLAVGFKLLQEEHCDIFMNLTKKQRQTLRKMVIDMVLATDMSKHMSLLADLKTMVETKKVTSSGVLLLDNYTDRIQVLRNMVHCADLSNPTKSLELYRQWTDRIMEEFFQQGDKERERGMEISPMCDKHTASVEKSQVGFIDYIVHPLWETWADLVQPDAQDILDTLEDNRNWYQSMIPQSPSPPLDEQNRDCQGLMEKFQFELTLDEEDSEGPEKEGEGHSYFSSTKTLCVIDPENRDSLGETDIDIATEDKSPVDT
Outline: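 Cell-based read-out of cAMP via a modified cyclic nucleotide-gated channel and membrane potential dye (535/590 nm) in HEK293 cells expressing PDE4 endogenously. Compounds tested up to 22.9 uM final; 100 uM RO 20-1724 reference.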

[10] = target: Cytochrome P450 3A4 (Homo sapiens) (UniProt P08684); test: qHTS Assay for Activators of Cytochrome P450 3A4 (AID 885); also: nearly all actives have a fitted effect of over 65% in size
Chain of Cytochrome P450 3A4 (Homo sapiens) (P08684 whole entry, looked up): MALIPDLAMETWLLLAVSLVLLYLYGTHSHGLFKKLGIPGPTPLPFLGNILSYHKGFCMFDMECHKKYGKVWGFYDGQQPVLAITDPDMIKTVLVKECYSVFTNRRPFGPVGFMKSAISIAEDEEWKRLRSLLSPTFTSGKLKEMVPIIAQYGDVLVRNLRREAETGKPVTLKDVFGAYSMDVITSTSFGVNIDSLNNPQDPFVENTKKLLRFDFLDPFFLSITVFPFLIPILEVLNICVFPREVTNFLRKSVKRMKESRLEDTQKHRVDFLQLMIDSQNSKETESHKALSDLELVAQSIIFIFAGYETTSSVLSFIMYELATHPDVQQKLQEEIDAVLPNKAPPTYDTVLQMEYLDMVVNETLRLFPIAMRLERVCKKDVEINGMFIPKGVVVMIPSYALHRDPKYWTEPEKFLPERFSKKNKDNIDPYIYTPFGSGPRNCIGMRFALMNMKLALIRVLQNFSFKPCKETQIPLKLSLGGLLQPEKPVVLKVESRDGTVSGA
Outline: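 Luminescent readout of luciferin formed from 25 uM Luciferin-PPXE (KM level) by 20 nM CYP3A4 in 200 mM KPO4, with 60 min NADPH-driven reaction at room temperature after 10 min compound exposure. Ketoconazole (57 uM) defined 100% inhibition.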

[11] = Confirmation and Secondary Assay for Modulators of Hemoglobin Beta Chain Splicing at IVS2 654 locus (AID 910);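 also: HeLa cells stably carrying EGFP split by mutant beta-globin IVS2-654 intron; per-well total GFP intensity by laser scanning cytometry after 2-day treatment; % of control where 0% means no effect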
Outline: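 Readout: per-well total peak green fluorescence (488 nm ex, 500–520 nm em) from objects 5–250 µm, reflecting correct splicing of an EGFP-654 reporter. Compounds were applied for 2 days at 37 °C to overnight-plated HeLa EGFP-654 cells; controls were DMSO and 500 nM IVS2-654 PNA.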

[12] = Counterscreen qHTS for small molecule stabilizers of the endoplasmic reticulum resident proteome: GLuc-NoTag assay (AID 1508627);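 also: SH-SY5Y cells given compound then 100 nM thapsigargin to empty ER calcium; 0% = thapsigargin alone and -100% = DMSO vehicle control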
Outline: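 Counterscreen line: SH-SY5Y-GLuc-NoTag cells, treated with compound 19 hr before a 4 hr, 100 nM thapsigargin calcium depletion. Secreted Gaussia luciferase in the medium was measured by luminescence after coelenterazine was added (0.07x final), with cells unlysed.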

[13] = Confirmatory qHTS for small molecule stabilizers of the endoplasmic reticulum resident proteome: Secreted ER Calcium Modulated Protein (SERCaMP) assay (AID 1508628); also: nearly all actives have a fitted effect of over 40% in size; also: potency is read from the fitted curve at half-maximal effect
Outline: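 GLuc-SERCaMP-expressing SH-SY5Y cells, pretreated 16 h with compound, are challenged with thapsigargin to empty ER calcium stores; after 4 h, coelenterazine is added directly to the medium and luminescence is imaged.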

[14] = Cell Viability qHTS for small molecule stabilizers of the endoplasmic reticulum resident proteome (AID 1508629); conditions: cell viability counter-screen, 100 nM thapsigargin for final 4 h
[15] = qHTS Assay for Lipid Storage Modulators (AID 1519; calls by dose curve); conditions: Drosophila S3 cells, BODIPY lipid droplet/cell ratio, laser cytometry, cells loaded with oleic acid; for activity change, negative = inhibition: at 57.5 µM (top of the series)
Outline: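 Cells seeded at 5,000 per well were treated with compounds over a concentration series and loaded with oleic acid (400 uM, as added). Lipid droplet fluorescence (488 nm excitation, 500-530 nm channel) was read by laser-scanning cytometry and normalized to 20 uM Triacsin C.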

[16] = qHTS Assay for Identification of Small Molecule Agonists for Hypoxia Response Element Signaling Pathway (AID 914; active = well fitted activation curve with a large enough effect in the signal ratio, with a control signal flat, not every such curve was filed as active; the % refers to the signal ratio; also: potency is read from the fitted curve at half-maximal effect); conditions: ME-180 (cervical carcinoma) HRE-bla reporter, beta-lactamase ratio, CoCl2, 17 h; activation: stronger effect = higher value
Outline: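 Read-out: CCF4 FRET ratio of 460nm to 530nm emission (excitation 405nm) after 2.5 hours at room temperature, taken from HRE-bla ME-180 cells that had been exposed to compound and EC50 CoCl2 for 17 hours.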

[17] = target: Dual specificity protein kinase CLK4 (Homo sapiens) (UniProt Q9HAZ1); test: qHTS Assay for Inhibitors of CDC-like Kinase 4 (Kinase-Glo Assay) (AID 1770); also: % is scaled to controls: 0 for no effect and ±100 for the full control effect; nearly all actives have a fitted effect of over 65% in size
Chain of Dual specificity protein kinase CLK4 (Homo sapiens) (Q9HAZ1 whole entry, looked up): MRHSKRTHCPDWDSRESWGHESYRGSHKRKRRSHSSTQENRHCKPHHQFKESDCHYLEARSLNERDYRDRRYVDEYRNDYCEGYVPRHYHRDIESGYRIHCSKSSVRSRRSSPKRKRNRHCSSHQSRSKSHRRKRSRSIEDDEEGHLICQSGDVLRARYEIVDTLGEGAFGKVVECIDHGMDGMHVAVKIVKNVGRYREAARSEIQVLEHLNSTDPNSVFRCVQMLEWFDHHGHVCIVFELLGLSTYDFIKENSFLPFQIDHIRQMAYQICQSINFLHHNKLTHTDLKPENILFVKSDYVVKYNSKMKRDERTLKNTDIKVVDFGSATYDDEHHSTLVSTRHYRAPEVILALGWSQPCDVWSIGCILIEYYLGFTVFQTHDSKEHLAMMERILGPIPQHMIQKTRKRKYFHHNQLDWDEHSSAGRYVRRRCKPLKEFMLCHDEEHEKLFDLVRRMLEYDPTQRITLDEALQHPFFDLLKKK
Outline: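 Recombinant human Clk4 (25 nM) phosphorylated RS repeat peptide (100 uM) with 1 uM ATP in Tris pH 7.5/MgCl2/EGTA/DTT/Triton buffer for 4.5 h at room temperature. Residual ATP was quantified by Kinase-Glo luciferase luminescence.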

[18] = target: Dual specificity protein kinase CLK4 (Homo sapiens) (UniProt Q9HAZ1); test: qHTS Assay for Inhibitors of CDC-like Kinase 4 (ADP-Glo Assay) (AID 1771); also: % is scaled to controls: 0 for no effect and ±100 for the full control effect; nearly all actives have a fitted effect of over 70% in size
Outline: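 In this ADP-Glo format, 1 uM ATP and 100 uM RS peptide served as substrates for 25 nM Clk4 in Mg2+/EGTA/DTT/Triton buffer; reactions ran 1 hr at room temperature before luminescent ADP quantification.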

[19] = target: Dual specificity protein kinase CLK4 (Homo sapiens) (UniProt Q9HAZ1); test: qHTS Assay for Inhibitors of CDC-like Kinase 4 (ADP-FP Assay) (AID 1795); also: % is scaled to controls: 0 for no effect and ±100 for the full control effect; nearly all actives have a fitted effect of over 60% in size
Outline: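 Recombinant human Clk4 (6.25 nM) phosphorylated RS repeat peptide (100 uM) with 1 uM ATP in Tris pH 7.5/MgCl2/EGTA/DTT/Triton buffer for one hour. ADP was quantified by Transcreener competitive fluorescence polarization against an ADP calibration curve.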

[20] = target: Ubiquitin carboxyl-terminal hydrolase 1 (Homo sapiens) (UniProt O94782); test: Inhibitors of USP1/UAF1: Pilot qHTS (AID 504865);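 also: rhodamine fluorescence freed from ubiquitin-rhodamine substrate followed over time; top concentration of the series differs between compounds; % is scaled to controls: 0 for no effect and ±100 for the full control effect; nearly all actives have a fitted effect of over 35% in size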
Chain of Ubiquitin carboxyl-terminal hydrolase 1 (Homo sapiens) (O94782 whole entry, looked up): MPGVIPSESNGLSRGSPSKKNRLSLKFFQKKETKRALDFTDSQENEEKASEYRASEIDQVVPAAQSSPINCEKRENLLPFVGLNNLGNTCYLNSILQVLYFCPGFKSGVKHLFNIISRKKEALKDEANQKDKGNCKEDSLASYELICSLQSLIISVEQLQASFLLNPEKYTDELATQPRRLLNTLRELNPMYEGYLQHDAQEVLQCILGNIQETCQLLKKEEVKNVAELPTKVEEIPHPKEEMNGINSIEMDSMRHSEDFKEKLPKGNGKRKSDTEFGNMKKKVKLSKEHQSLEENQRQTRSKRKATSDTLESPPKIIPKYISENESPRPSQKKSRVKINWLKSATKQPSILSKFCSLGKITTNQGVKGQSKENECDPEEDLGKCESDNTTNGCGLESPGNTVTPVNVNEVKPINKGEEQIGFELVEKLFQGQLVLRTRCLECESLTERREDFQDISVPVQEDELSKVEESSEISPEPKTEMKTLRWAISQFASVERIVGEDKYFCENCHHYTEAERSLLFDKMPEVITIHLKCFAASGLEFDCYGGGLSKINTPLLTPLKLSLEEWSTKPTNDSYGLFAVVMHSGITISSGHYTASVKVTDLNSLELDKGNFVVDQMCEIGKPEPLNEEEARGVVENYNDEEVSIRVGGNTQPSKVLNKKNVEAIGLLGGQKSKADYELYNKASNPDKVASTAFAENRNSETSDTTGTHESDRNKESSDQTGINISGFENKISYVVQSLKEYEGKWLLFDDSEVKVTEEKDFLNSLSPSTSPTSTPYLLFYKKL
Outline: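 USP1/UAF1 complex (1nM) preincubated with compound 15 min at room temperature, then Ub-Rho substrate (150nM final) added. Fluorescence read kinetically at 480/540 nm, 6 reads every 60 seconds. Buffer: 50mM HEPES pH 7.8, 0.5mM EDTA, 0.1 mg/ml BSA, 1mM TCEP, 0.01% Tween-20.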

[21] = measured here: cell count channel max response
[22] = measured here: lipid channel max response

CN1CCN(c2nc(-c3ccc(N(C)C)cc3)nc3ccccc23)CC1
inactive: Potency [1] > 11.4 µM | activity change, negative = inhibition [2] 5.88% | activity change, negative = inhibition [4] -2.47% | activity, negative = inhibition [5] 3.05% | Potency [6] > 46 µM | Potency [7] > 46 µM | outcome [8] | Potency [9] | Potency [10] | outcome [11] | Potency [12] | Potency [13] | max response [14] 17.5%
active: Potency [3] 12.6 µM

Cc1noc(C)c1-c1nc(N2CCNCC2)c2ccccc2n1
19.2%: max response [15, 22]
11.4%: max response [15, 21]
inactive: Potency [1] > 11.4 µM | activity change, negative = inhibition [2] 18.5% | activity change, negative = inhibition [4] -3.25% | activity, negative = inhibition [5] 13.9% | Potency [6] > 46 µM | Potency [7] > 46 µM | outcome [8] | Potency [9] | outcome [11] | activity change, negative = inhibition [15] 9.99% | Potency [12]
active: Potency [13] 14.1 µM

CCNc1ncc2nc(CCc3ccccc3)c(=O)n(CCOC)c2n1
inactive: activity change, negative = inhibition [2] 0.721% | activity change, negative = inhibition [4] 2.18% | activity, negative = inhibition [5] -8.07% | Potency [6] > 9.22 µM | outcome [8] | Potency [10] | Potency [12] | max response [14] 18.6%
active: Potency [3] 2 µM | Potency [13] 35.5 µM

COc1ccc(CNc2ncnc3ccc(-c4ccccc4CN(C)C)cc23)c(OC)c1
8.13%: max response [15, 22]
4.91%: max response [15, 21]
active: Potency [3] 31.6 µM | Potency [13] 7.94 µM
inactive: activity change, negative = inhibition [2] 7.23% | activity, negative = inhibition [5] -15.7% | Potency [6] > 46 µM | Potency [7] > 46 µM | outcome [8] | Potency [10] | outcome [11] | activity change, negative = inhibition [15] 3.46% | Potency [12] | max response [14] 6.24%

COCCn1c(=O)c(-c2cn(C)c3ccccc23)nc2cnc(N3CCNCC3)nc21
inactive: Potency [1] > 11.4 µM | activity change, negative = inhibition [2] 16% | activity change, negative = inhibition [4] 18.5% | Potency [6] > 9.22 µM | Potency [7] > 46 µM | outcome [8] | Potency [9] | Potency [10] | Potency [17] | Potency [18] | Potency [19] | Potency [20] | Potency [12] | max response [14] -7.1%
active: Potency [3] 12.6 µM | Potency [16] 3.16 µM

O=C(c1ccco1)N1CCC[C@@]2(CCN(c3ccncc3)C2)C1
inactive: Potency [1] > 11.4 µM | activity change, negative = inhibition [2] 0.424% | activity, negative = inhibition [5] 1.83% | Potency [7] > 46 µM | outcome [8] | Potency [9] | Potency [10] | Potency [12]
active: Potency [3] 12.6 µM | Potency [13] 28.2 µM
